Viability index data for 35 compounds are collected here from the supplement of paper PMC4723716.

Structures are written as SMILES. ± gives the uncertainty stated by the source. In all, about 9,900 compounds were measured (“viability index relative to DMSO control”: median about 1, lowest 2% from about 0.85 on). The sample as a whole holds a higher share of the lowest values than the screen did.

This test relates to Plasmodium falciparum NF54 stage V gametocytes. Nature of the test: viability index relative to DMSO control (fraction); higher = less gametocyte killing. As to conditions: 2.5 µM, incubation time: 72 h. On the procedure:
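Broad DOS informer set and blood-stage-active DOS compounds screened in duplicate at 2.5 µM against P. falciparum NF54 stage V gametocytes with the serum-free one-step SaLSSA (1536-well): 72 h at 37 °C under low oxygen, then saponin lysis and MitoTracker Red CMXRos staining, with high-content imaging. Viability index = viable-object count divided by the plate mean of DMSO wells (0 = killed, about 1 = inactive).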

[1] abbreviates: library set: Broad Institute DOS.

With `COc1cccc(C#Cc2ccc([C@H]3[C@H](CO)N4C(=O)CN(C(=O)Cc5cccnc5)C[C@@H]34)cc2)c1`, the viability index under setting [1] is 0.945 ± 0.048.

In turn, `C[C@H]1CN([C@@H](C)CO)S(=O)(=O)c2ccc(-c3ccncc3)cc2O[C@H]1CN(C)S(C)(=O)=O` gave a viability index under setting [1] of 1.023 ± 0.0035.

Compound `CCCNC(=O)N1CC(=O)N2[C@H](CO)[C@H](c3ccc(C#Cc4cccc(OC)c4)cc3)[C@@H]2C1` had a viability index under setting [1] of 1.02 ± 0.062.

Under setting [1], `C[C@@H]1CN([C@@H](C)CO)C(=O)c2cc(NC(=O)Nc3cccc4ccccc34)ccc2O[C@@H](C)CCCCO[C@@H]1CN(C)S(=O)(=O)c1cn(C)cn1` had a viability index of 0.949 ± 0.081.

In turn, `N#C[C@@H]1[C@H](c2ccc(-c3cccc(F)c3)cc2)[C@H](CO)N1C(=O)NC1CCCC1` yielded a viability index under setting [1] of 0.743 ± 0.059.

Consider `Cc1noc(C)c1NC(=O)Nc1ccc2c(c1)C(=O)N([C@@H](C)CO)C[C@@H](C)[C@@H](CN(C)Cc1ccc3c(c1)OCO3)OCCCC[C@@H](C)O2`, for which the viability index under setting [1] stood at 1.15 ± 0.058.

As for `CN1CCN(C(=O)C[C@H]2CC[C@@H]3[C@H](COC[C@H](O)CN3Cc3cccc(-c4ccncc4)c3)O2)CC1`, the viability index under setting [1] came out at 1.08 ± 0.028.

Under setting [1], `O=C(N[C@@H]1C=C[C@@H](CC(=O)N2CCN(c3ccccc3)CC2)O[C@@H]1CO)c1ccccc1` returned a viability index of 1.11 ± 0.12.

In turn, `C[C@@H]1CCCCO[C@@H](CN(C)CC2CCCCC2)[C@H](C)CN([C@@H](C)CO)C(=O)c2cc(NS(C)(=O)=O)ccc2O1` displayed a viability index under setting [1] of 1.08 ± 0.061.

In turn, `COc1ccc2c3c([C@H](CO)N(C[C@]33CCN(CC3)C(=O)c3ccc4OCOc4c3)C(=O)Nc3ccc(F)cc3)n(C)c2c1` came in with a viability index under setting [1] of 0.846 ± 0.055.

For `COc1cccc(S(=O)(=O)N(C)C[C@@H]2OCc3ccccc3-c3c(n(C)c4ccccc34)C(=O)N([C@H](C)CO)C[C@@H]2C)c1`, the viability index under setting [1] was 0.826 ± 0.058.

On to `CCCC(=O)N1C[C@@]2(C1)CN([C@@H](CO)c1[nH]c3cc(OC)ccc3c21)S(=O)(=O)c1ccc(C)cc1`, for which, under setting [1], the viability index stood at 0.9841 ± 0.0028.

As for `COc1ccc(NC(=O)N(C)C[C@H]2Oc3c(NC(=O)CCCCCC(=O)Nc4ccccc4N)cccc3C(=O)N([C@@H](C)CO)C[C@H]2C)cc1`, the viability index under setting [1] turned out to be 0.645 ± 0.046.

As for `C[C@@H]1CN([C@H](C)CO)C(=O)Cc2cc(NC(=O)c3ccncc3)ccc2O[C@H]1CN(C)C(=O)Nc1ccc(F)cc1`, the viability index under setting [1] is 0.944 ± 0.12.

Compound `COc1cccc(C#Cc2ccc([C@H]3[C@@H](CO)N(C(=O)C4CCCC4)[C@H]3C#N)cc2)c1` showed a viability index (library set: Broad Institute Blood Stage) of 0.882 ± 0.054.

As for `C/C=C/c1ccc2c(c1)O[C@H](CN(C)C(=O)Nc1ccc(OC)cc1)[C@H](C)CN([C@@H](C)CO)S2(=O)=O`, the viability index under setting [1] came to 0.988 ± 0.013.

As for `C[C@H](CO)N1C[C@H](C)[C@@H](CN(C)S(=O)(=O)c2ccc([N+](=O)[O-])cc2)OCc2ccccc2-c2c(n(C)c3ccccc23)C1=O`, under setting [1], the viability index was 0.896 ± 0.046.

In turn, `COCC(=O)NC[C@@H]1[C@H](c2ccccc2)[C@H](CO)N1C(=O)c1ccccc1` came in with a viability index under setting [1] of 0.986 ± 0.17.

With `C[C@H](CO)N1C[C@H](C)[C@H](CN(C)Cc2ccc(Oc3ccccc3)cc2)Oc2ccc(N(C)C)cc2C1=O`, the viability index under setting [1] came out at 1.01 ± 0.043.

Under setting [1], `C[C@@H]1CN([C@@H](C)CO)C(=O)CCCn2nncc2CO[C@H]1CN(C)S(=O)(=O)c1cn(C)cn1` returned a viability index of 1.07 ± 0.065.

The compound `O=C(C[C@@H]1C[C@H]2c3cc(NS(=O)(=O)c4ccccc4)ccc3O[C@H]2[C@@H](CO)O1)N1CCOCC1` had a viability index under setting [1] of 1.05 ± 0.026.

Compound `CC[C@H]1C/C=C/C[C@@H](C)Oc2ccccc2C(=O)N(C)[C@H](C)C(=O)N1.CC[C@H]1C/C=C\C[C@@H](C)Oc2ccccc2C(=O)N(C)[C@H](C)C(=O)N1` had a viability index under setting [1] of 1.04 ± 0.086.

As for `COc1ccccc1NC(=O)N1C[C@@H]2N[C@H](C1)[C@H]2c1ccc(/C=C/c2ccccc2)cc1`, the viability index under setting [1] stood at 0.976 ± 0.048.

For `N#C[C@H]1[C@H](c2ccc(-c3cncnc3)cc2)[C@@H](CO)N1C(=O)Cc1ccccc1`, the viability index under setting [1] was 1.06 ± 0.1.

Under setting [1], `N#C[C@H]1N[C@H](CO)[C@@H]1c1ccc(C#Cc2ccccc2F)cc1` had a viability index of 1.07 ± 0.076.

In turn, `O=C(C[C@H]1CC[C@H]2[C@@H](COC[C@H](O)CN2Cc2nccs2)O1)N1CCC(Cc2ccccc2)CC1` had a viability index under setting [1] of 1.03 ± 0.078.

On to `COCC(=O)N1[C@H](C#N)[C@H](c2ccccc2-c2cccc(C)c2)[C@H]1CO`, for which the viability index under setting [1] worked out at 1.15 ± 0.053.

In turn, `COC(=O)C[C@@H]1C[C@@H]2c3cc(NC(=O)c4ccc5c(c4)OCO5)ccc3O[C@@H]2[C@H](CO)O1` came in with a viability index under setting [1] of 0.991 ± 0.033.

For `O=C(Nc1ccccc1F)N1CCCCN2[C@H](CO)[C@H](c3ccc(/C=C/c4ccccc4)cc3)[C@H]2C1`, under setting [1], the viability index is 0.492 ± 0.14.

In turn, `CCCC#Cc1ccc2c(c1)[C@@H]1[C@@H](CCN1S(=O)(=O)c1cccc(F)c1)[C@@H](CO)N2C` registered a viability index under setting [1] of 1.12 ± 0.051.

`N#C[C@H]1[C@@H](c2ccc(-c3cccc(F)c3)cc2)[C@H](CO)N1C(=O)NC1CCCC1` gave a viability index under setting [1] of 1.055 ± 0.0015.

On to `N#Cc1ccc(-c2ccc([C@H]3[C@@H](CO)N4C(=O)CNC[C@@H]34)cc2)cc1`, for which the viability index under setting [1] amounted to 0.965 ± 0.1.

Under setting [1], `C[C@@H]1CCCCO[C@@H](CN(C)S(=O)(=O)c2cn(C)cn2)[C@H](C)CN([C@@H](C)CO)C(=O)c2cc(NC(=O)Nc3cccc4ccccc34)ccc2O1` showed a viability index of 1.02 ± 0.062.

As for `Cc1ccc(S(=O)(=O)Nc2ccc3c(c2)C(=O)N(C)[C@@H]2CC[C@H](CC(=O)NCCc4ccncc4)O[C@H]2CO3)cc1`, the viability index under setting [1] amounted to 1.04 ± 0.026.

Turning to `Cc1ccc(S(=O)(=O)Nc2cccc3c2O[C@H](CN(C)C(=O)Nc2ccc(C(F)(F)F)cc2)[C@@H](C)CN([C@H](C)CO)C3=O)cc1`, the viability index under setting [1] stood at 1.02 ± 0.029.
